The list is not random: actives were taken first. Their share in the collection is about 28%.
CYP2C9 activ = human CYP2C9 activators, primary screen, biochemical, luminescence | recombinant CYP2C9, luciferin-H conversion; active compounds read high; factor 1 = untreated enzyme, 0 = blocked | 96,000 tested, 1.4% active | activation factor at 5 µM | Cytochrome P450 2C9 (Homo sapiens), P11712 | AID 1024, 2008;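 active = activation factor of 2 or more for CYP2C9 at a 5 µM dose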;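 also: 0 = sulfaphenazole-blocked wells and 1 = vehicle-only wells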
hDAT+cocaine = changed hDAT dopamine uptake under cocaine IC80, either direction, primary screen, cocaine antagonist project, cell-based, LLC-PK1 hDAT, [14C]-dopamine uptake, MLSMR; LLC-PK1 hDAT cells, [14C]-dopamine uptake with cocaine IC80; actives deviate in either direction; B-score at 10 µM; Sodium-dependent dopamine transporter (Homo sapiens), Q01959; 110,000 tested, 1.3% active;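 active = Z score or B-score, a plate-position-corrected score, falls beyond the plate's 99.7% confidence bounds, in either direction; inactive = both scores lie inside the 99.7% bounds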;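 also: scored against the spread of the other compound wells on the same plate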
Target sequence (Q01959 whole entry, looked up): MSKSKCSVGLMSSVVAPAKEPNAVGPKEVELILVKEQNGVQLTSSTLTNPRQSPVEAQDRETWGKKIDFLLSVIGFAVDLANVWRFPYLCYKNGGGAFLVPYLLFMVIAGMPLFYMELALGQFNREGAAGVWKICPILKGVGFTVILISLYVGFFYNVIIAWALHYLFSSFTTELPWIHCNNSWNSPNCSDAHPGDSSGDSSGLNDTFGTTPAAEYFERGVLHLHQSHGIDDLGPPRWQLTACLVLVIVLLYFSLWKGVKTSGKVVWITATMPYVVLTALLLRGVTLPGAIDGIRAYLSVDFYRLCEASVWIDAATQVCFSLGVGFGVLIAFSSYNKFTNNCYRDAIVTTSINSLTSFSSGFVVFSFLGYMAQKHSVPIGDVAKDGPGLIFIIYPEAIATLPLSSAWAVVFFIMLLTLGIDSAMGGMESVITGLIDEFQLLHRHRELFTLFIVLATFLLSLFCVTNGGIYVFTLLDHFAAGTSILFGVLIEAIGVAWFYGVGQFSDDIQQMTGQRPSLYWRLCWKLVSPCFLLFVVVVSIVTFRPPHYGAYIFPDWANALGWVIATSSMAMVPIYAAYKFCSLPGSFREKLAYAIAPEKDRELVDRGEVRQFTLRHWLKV
D1 allo mod = D1 CRE-luciferase signal change, two-sided – cell-based, HEK293 D1, dopamine EC30, D1 allosteric modulator project, primary screen; D(1A) dopamine receptor (Homo sapiens), P21728; dopamine EC30 potentiation; actives deviate in either direction; AID 641, 2007; 58,000 tested, 5.9% active; B-score at 10 µM;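 active = luminescence count or its row- and column-corrected plate score outside the 99.7% band of the plate's sample wells, on either side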
CYP2C19 activ = human CYP2C19 activators, primary screen, biochemical, luminescence; Cytochrome P450 2C19 (Homo sapiens), P33261; recombinant CYP2C19, luciferin-H EGE luminescence; active compounds read high; 0 = fully inhibited enzyme, 1 = untreated enzyme; activation factor at 5 µM; 96,000 tested, under 10 active;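 active = activation factor of at least 2 at 5 µM in the primary screen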;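 also: 0 = wells with 2.5 mM tranylcypromine and 1 = vehicle-only wells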
CYP2C19 inhib = blockers of cytochrome P450 2C19 activity – biochemical, luminescence, ADME assay, primary screen | P33261 | CYP2C19 Supersomes, luciferin-H EGE luminescence, 30 min | inhibition, % at 5 µM | 96,000 tested, 21% active | AID 778, 2007;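 active = CYP2C19 inhibition above a set limit at 5 µM in the primary screen, cut at about 50% in these data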;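 also: plate controls were negative control wells for no effect and 2.5 mM tranylcypromine positive control for full effect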
CYP2C9 inhib = blockers of cytochrome P450 2C9 activity – biochemical, luminescence, ADME assay, primary screen. inhibition, % at 5 µM. CYP2C9 Supersomes, luciferin-H conversion. AID 777, 2007. 96,000 tested, 20% active. P11712;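 active = blocking of liver enzyme CYP2C9 beyond about 50% at 5 µM, limit read from the data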
* hit, by the source's call; . = not tested or not shown.

SMILES	CYP2C9 activ	hDAT+cocaine	D1 allo mod	CYP2C19 activ	CYP2C19 inhib	CYP2C9 inhib
Brc1ccc2ncnc(Nc3cccc4ccccc34)c2c1	0.4	1.3	.	0.2	80*	59*
CCCOc1ccc(N2C(=O)C3ON(c4ccccc4)C(CCC)C3C2=O)cc1 (stereo not given)	0.5	-0.62	.	0.7	32	52*
Cc1nn(-c2ccccc2)c(Cl)c1/C=C1\SC(=S)NC1=O	0.2	-4.4*	.	1	4	76*
COc1ccc(S(=O)(=O)Nc2ccc(F)c(Cl)c2)cc1OC	0.4	-0.22	2	0	100*	56*
CCCCn1c(SCC(=O)Nc2cc(C)on2)nc2c1c(=O)n(C)c(=O)n2C	0.7	-0.76	0.15	0.8	17	32
COc1cccc(-c2nnc(SCC(=O)N3CC(C)CC(C)C3)o2)c1 (stereo not given)	1.2	0.87	-0.38	0.4	65*	-17
Cc1cc2cc(CCNC(=O)c3c(-c4ccccc4Cl)noc3C)c(=O)[nH]c2cc1C	0.5	-0.24	-3.7*	0.9	13	47
CCOC(=O)c1c(C)[nH]c(N=Nc2ccc(C)cc2C)c1C	1	-0.77	.	0.8	15	-2
CCN1CCN(c2ncc(C(=O)Nc3cc(Cl)ccc3OC)c3ccccc23)CC1	1.7	.	-0.92	0.8	15	-66
Cc1ccc(S(=O)(=O)NCCNc2ccc([N+](=O)[O-])cc2C(F)(F)F)cc1	0.2	0.14	.	0.5	49	77*
Cc1ccc(C(=O)Nc2ccccc2C(=O)NC(C(=O)O)C(C)C)cc1 (stereo not given)	.	-0.039	.	.	.	.
CCCC(=O)C1=C(O)C(C(=O)OC)C(C)(C)CC1=Nc1cccc2ccccc12 (stereo not given)	.	3*	.	.	.	.
COc1ccc(NC(=O)c2cc([N+](=O)[O-])nn2Cc2ccccc2)c(C)c1	0.8	0.22	.	0.7	26	21
CC(C)c1ccc(-c2nnn(CCC(=O)O)n2)cc1	1	-0.55	-3.6*	1	-2	-3
Cc1ccc2cccc(NC(=O)c3ccc(Br)o3)c2n1	1.5	0.37	-0.15	1.1	-8	-46
Cc1n[nH]c(=O)nc1NCc1ccccc1Cl	1.1	-0.62	-0.48	1.1	-6	-13
CCOC(=O)N1CCN(S(=O)(=O)c2cc(Br)cc3c2N(C(C)=O)C(C)C3)CC1 (stereo not given)	0.5	1.8	0.51	0.4	64*	50
CC1CN(C(=O)CSc2nnc(-c3ccc(Cl)cc3)n2C)CC(C)O1 (stereo not given)	1	-0.3	-0.53	1.1	-8	-2
CC1=CC2=NC(=O)CC(C)(C(=O)N(CC(=O)NC(C)(C)C)Cc3cccs3)N2C=C1 (stereo not given)	1	0.13	.	1	3	-3
CC(=O)c1cccc(NC(=O)C2CCN(S(=O)(=O)c3c(C)n[nH]c3C)CC2)c1	0.8	-0.57	-0.39	0.3	71*	18
Cc1ccc(-c2cc(C(=O)n3cnc4ccccc43)c3ccccc3n2)cc1C	0.1	0.039	.	0.7	33	88*
O=S(=O)(Nc1ncnc2c1oc1ccccc12)c1ccc(Cl)s1	0.1	-0.0019	0.35	0.4	61*	92*
COC(=O)C1CN(S(=O)(=O)c2ccccc2)CCN1S(=O)(=O)c1ccccc1 (stereo not given)	0.3	0.27	.	0	98*	74*
O=[N+]([O-])c1ccc(C2CCCC/C2=N\OCc2cccc(F)c2)c([N+](=O)[O-])c1 (stereo not given)	0.7	.	.	0.7	32	30
COc1ccc(Nc2nc(C)cc(C)c2C(N)=O)c(OC)c1	1	0.7	0.86	0.9	15	2
SMILES	CYP2C9 activ	hDAT+cocaine	D1 allo mod	CYP2C19 activ	CYP2C19 inhib	CYP2C9 inhib
CC(C)Cn1c(SCC(=O)N2CCN(S(=O)(=O)c3ccccc3)CC2)nc2ccccc21	0.2	1.2	0.24	0.2	80*	78*
N#Cc1ccc(OCC(=O)NCCc2ccc(S(N)(=O)=O)cc2)cc1	0.9	-0.79	.	0.9	8	8
CC(=O)c1cc(C#N)c(SCc2ccccc2)nc1C	1	0.67	.	0.8	24	-3
CCOC(=O)Cc1csc(NC(=O)c2cccc(OC)c2)n1	0.3	0.42	.	0.7	27	65*
C1=CC2CC1CC2CN1CCN(c2ccccc2)CC1 (stereo not given)	0.8	-1.3	-4.6*	0.3	66*	20
C(=C\c1ccccc1)/CSc1nnc(-c2ccccn2)n1Cc1ccco1	0.6	0.97	0.9	0.8	18	45
COc1ccc(C(=O)Nc2ccc3oc(-c4cccc(Cl)c4)cc(=O)c3c2O)cc1	.	-0.66	.	.	.	.
C=CCn1c(SCCOc2ccc(OC)cc2)nnc1C(C)NC(=O)Cc1ccc(OC)cc1 (stereo not given)	0.3	1.4	.	0.2	77*	68*
O=C(O)CCC(=O)Nc1ccc(OCC(=O)O)cc1	1.3	-0.46	.	1.2	-19	-27
CCOc1ccc(CNc2ncnc(N)n2)cc1	1	0.13	.	1	-2	-1
CC1CCCCN1CC(=O)Nc1sccc1C#N (stereo not given)	0.7	0.98	.	0.6	41	31
COc1ccc(C2Nc3ccccc3C(=O)N2Cc2ccco2)cc1CN1C(=O)c2ccccc2C1=O (stereo not given)	0.2	0.84	3.2	0.3	74*	85*
Cc1ccsc1C(=O)Nc1ccccc1N1CCOCC1	1.1	-0.53	.	0.9	7	-11
CCC(C)(C)NC(=O)CN(C(=O)CNS(=O)(=O)c1ccc(C)cc1)c1ccc2c(c1)OCCO2	0.5	-0.44	-0.061	0.7	29	54*
O=C(CNS(=O)(=O)c1ccc(Br)s1)N1CCC(N2CCCCC2)CC1	0.8	-0.045	0.93	0.8	22	19
CCOn1c(-n2nc(C)cc2C)nc2ccccc2c1=O	0.9	-0.48	.	0.4	63*	6
Cc1ccc(C(=O)Nc2nc(=O)n(C(=O)CC(C)C)s2)cc1	0.2	-0.098	.	0.9	8	84*
CC(=O)Cn1c(N2CCC(Cc3ccccc3)CC2)nc2c1c(=O)[nH]c(=O)n2C	0.8	-0.099	0.84	0.5	50*	16
O=C(Nc1nccs1)c1cn(-c2ccccc2)nc1-c1ccccc1	0.4	0.52	.	0.8	21	62*
